TDP43 rescue: qHTS of TDP-43 Inhibitors. hit rate 1.8% among 410,000. AID 652104, 2013. Potency, µM (top dose mostly 46.1 µM), for the others: top-dose growth rescue (activation), usual class: activators. TDP-43 expressing yeast growth rescue, BacTiter-Glo, 24 h; also: % of control where 0% means no effect; nearly all actives have a fitted effect of over 50% in size
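Cell-based yeast growth screen: TDP-43 expression induced in galactose, inoculum OD600=0.02 after raffinose pregrowth to mid-log. Read-out BacTiter-Glo luminescence at 24 hr, 30 deg C; inhibition of toxicity seen as signal increase.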
aSyn rescue: qHTS of alpha-syn Inhibitors; AID 652106, 2013; Yeast expressing alpha-synuclein, growth rescue, BacTiter-Glo, 24 h; Potency, µM (highest dose often 46.1 µM), for the others: top-dose growth rescue (activation), most hits filed as activators; hit rate 0.14% among 370,000; also: % of control where 0% means no effect; nearly all actives have a fitted effect of over 65% in size
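Rescue of yeast growth: cells expressing toxic alpha-synuclein, induced in galactose at OD600 0.02, incubated with compound 24 h at 30 C. ATP luminescence quantified growth; inhibitors of toxicity appear as activators.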
Abeta rescue: qHTS for compounds that reverse cellular toxicity of Amyloid beta (A-beta) peptide in yeast: Primary Screen. hit rate 0.063% among 410,000. Potency, µM (highest dose often 46.1 µM), usual class: activators. yeast expressing A-beta42, growth rescue, OD600, 48 h; response scale: 0% DMSO, 100% iron-clioquinol control; also: nearly all actives have a fitted effect of over 55% in size
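Yeast A-beta toxicity model in growth medium with pinned compounds, 48 h at 30 C; growth read as absorbance at 600 nm. Normalized to FeCl3/clioquinol equimolar mix (positive) and DMSO (negative).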
FUS yeast rescue: qHTS for Suppressors of FUS Proteinopathy: Primary screen using FUS-linked yeast assay. Potency, µM (top dose mostly 76.6 µM), most hits filed as activators. S. cerevisiae FUS-expressing, growth rescue, OD600, 24 h. AID 1347120, 2019. hit rate 0.24% among 390,000;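 also: plate controls were DMSO vehicle for no effect and reference control for full effect; nearly all actives have a fitted effect of over 55% in size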
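Yeast FUS proteinopathy model; galactose-induced FUS (2%), starting OD 0.005. Cpds in dilution series, 24hr, 30C, 99% humidity. Abs 600 nm growth. Pos ctrl CP55940 (top 92uM final); neg ctrl DMSO.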
Mito fusion act: qHTS Assay for Small Molecule Inhibitors of Mitochondrial Division or Activators of Mitochondrial Fusion; S. cerevisiae fusion-defective mutant growth rescue, CellTiterGlo 48 h; Potency, µM (doses to about 46.1 µM), without a hit: at the highest dose growth rescue (activation), usual class: activators; hit rate 0.23% among 320,000; AID 485298, 2010; also: % of control where 0% means no effect; nearly all actives have a fitted effect of over 45% in size
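Luminescent cell viability in 1536-well qHTS format served as the measure of rescued growth in ts fusion-mutant S. cerevisiae cultured on non-fermentable YPEG for 48 hours at 37C.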
Active calls of the source: *. Rows were chosen to be rich in hits. Some 2.2% of all compounds tested hit in one or more screens of this group. Calls follow the shape of the dose curve; as a rule, active = well fitted curve in the direction sought with a large enough effect; inconclusive = small, poorly fitted or top-dose-only effect, or another doubt; inactive = no such curve, though single readings can be large; an effect the other way counts as inactive or inconclusive. Potency is read from the fitted curve at half-maximal effect.

Results for CCOc1ccc(N/C(C)=C/C(=O)c2ccc3c(c2)OCCO3)cc1 ?
TDP43 rescue: 18%; aSyn rescue: 3%; Abeta rescue: inactive; FUS yeast rescue: inactive; Mito fusion act: -7%

What do the screens show for `O=C(Nc1ccnn1C1CCN(Cc2ccc(CO)o2)CC1)c1cccc(F)c1`?
TDP43 rescue: 14%; aSyn rescue: -1%; Abeta rescue: inactive; FUS yeast rescue: inactive

How did CN(C(=O)[C@@H]1CC=C[C@@H]2CCN(C3CCCCC3)C(=O)[C@@H]21)c1ccccc1 do in these assays?
FUS yeast rescue: inactive

How did COc1ccc(-n2c(SCC(=O)Nc3nccs3)nc3sc4c(c3c2=O)CCN(C)C4)cc1 do in these assays?
TDP43 rescue: -18%; aSyn rescue: 6%; Abeta rescue: inactive; FUS yeast rescue: 28µM*; Mito fusion act: 2%

Results for CC(=O)c1cccc(Nc2cc(C)nc3nc(-c4ccccc4C)nn23)c1 ?
TDP43 rescue: 11µM*; Abeta rescue: inactive; FUS yeast rescue: inactive

What do the screens show for `COC(=O)C12C=C3CC(C)=C3C(=O)N1Cc1[nH]c3ccccc3c1C2` (stereo not given)?
FUS yeast rescue: inactive

How did C[C@H](CO)N1C[C@H](C)[C@@H](CN(C)C(=O)Nc2ccc(C(F)(F)F)cc2)Oc2c(NC(=O)Nc3ccccc3)cccc2C1=O do in these assays?
TDP43 rescue: 7%; aSyn rescue: -15%; Abeta rescue: inactive; FUS yeast rescue: inconclusive

How did S=c1[nH]nc(-c2ccc(Cl)cc2)n1-c1ccc(Cl)cc1 do in these assays?
TDP43 rescue: 16%; aSyn rescue: -3%; Abeta rescue: 10µM*; FUS yeast rescue: inactive; Mito fusion act: 9%

How did COc1ccc(-c2nn3c(-c4cc(-c5ccccc5)n[nH]4)nnc3s2)cc1OC do in these assays?
aSyn rescue: -3%

What do the screens show for `O=C(Nc1ccc(CN2CCOCC2)cc1)c1ccc(-c2cc(Cl)ccc2Cl)o1`?
TDP43 rescue: inconclusive; aSyn rescue: -1%; Abeta rescue: inactive; FUS yeast rescue: inactive; Mito fusion act: 10µM*

Results for Cc1cc(NS(=O)(=O)c2ccc(NC(=O)Cc3ccc(Cl)c(F)c3)cc2)no1 ?
FUS yeast rescue: inactive

What do the screens show for `COc1ccc2ncc(S(=O)(=O)c3ccccc3)c(N3CCN(c4ccccc4)CC3)c2c1`?
TDP43 rescue: 16µM*; aSyn rescue: inconclusive; Abeta rescue: inactive; FUS yeast rescue: inactive; Mito fusion act: 18%

How did CN1c2ccccc2Oc2nnc(Cl)cc21 do in these assays?
TDP43 rescue: 11µM*; aSyn rescue: 16µM*; Abeta rescue: inactive; FUS yeast rescue: inactive; Mito fusion act: 7%

How did O=C(NCc1cccc(Cl)c1)c1ccc(-n2cncn2)c2ccoc12 do in these assays?
TDP43 rescue: 35µM*; aSyn rescue: 3%; Abeta rescue: inactive; FUS yeast rescue: inactive

How did Fc1ccccc1COc1ccc(/C=N/n2cnnc2)cc1 do in these assays?
TDP43 rescue: 11µM*; aSyn rescue: 0%; Abeta rescue: inactive; FUS yeast rescue: inactive; Mito fusion act: 3%

What do the screens show for `Cc1ccc(-c2cc(C(=O)N/N=C/c3cccnc3)c3ccccc3n2)cc1C`?
TDP43 rescue: 22µM*; aSyn rescue: -11%; Abeta rescue: inactive; FUS yeast rescue: inconclusive

Results for O=c1c2ccccc2nnn1CSc1ccccc1 ?
TDP43 rescue: 16%; aSyn rescue: 4%; Abeta rescue: inactive; FUS yeast rescue: inactive; Mito fusion act: 6%

What do the screens show for `O=C(C(=O)N1CCC(c2ccccc2)CC1)c1cccc([N+](=O)[O-])c1`?
TDP43 rescue: inconclusive; aSyn rescue: inconclusive; Abeta rescue: inactive; FUS yeast rescue: inactive

How did Cn1ccc2ccc(C3=CC(=O)C[C@H](c4ccc(F)cc4)C3)cc21 do in these assays?
TDP43 rescue: 16µM*; aSyn rescue: 12%; Abeta rescue: inactive; FUS yeast rescue: inactive; Mito fusion act: inconclusive

How did Clc1cccc2sc(N3CCCC3)nc12 do in these assays?
TDP43 rescue: 13µM*; aSyn rescue: 2%; Abeta rescue: inactive; FUS yeast rescue: inactive; Mito fusion act: -8%

Results for CC(=O)Nc1ccc(C2Nc3c(C)cc(C)cc3-c3cc(C)nn32)cc1 (stereo not given) ?
TDP43 rescue: -23%; Abeta rescue: inactive; FUS yeast rescue: inactive

What do the screens show for `COc1c(Cl)ccc(Cl)c1C(=O)NC(=O)Nc1nc(C)cc(C)n1`?
TDP43 rescue: -8%; aSyn rescue: 8%; Abeta rescue: inactive; FUS yeast rescue: inactive; Mito fusion act: 7%

Results for O=C(Nc1ccc(Cl)cc1)N1CCC(c2nc(-c3ccccc3Cl)no2)CC1 ?
TDP43 rescue: 18µM*; aSyn rescue: 14%; Abeta rescue: inactive; FUS yeast rescue: inactive; Mito fusion act: 27%

How did O=C(Nc1cc2c(cc1C(=O)c1ccccc1)OCCO2)c1ccc(Br)cc1 do in these assays?
TDP43 rescue: -1%; Abeta rescue: inactive; FUS yeast rescue: inactive

What do the screens show for `O=S(=O)(Nc1nc2ccccc2nc1Cl)c1ccccc1`?
TDP43 rescue: 35µM*; aSyn rescue: 1%; Abeta rescue: inactive; FUS yeast rescue: inactive; Mito fusion act: 6%

Results for COc1ccc([C@H]2CC(=O)C=C(c3cccc(C(C)C)c3)C2)cc1OC ?
TDP43 rescue: 20µM*; aSyn rescue: -5%; Abeta rescue: inactive; FUS yeast rescue: inactive; Mito fusion act: inconclusive

Results for COc1ccccc1NC(=O)c1cc(S(=O)(=O)N2CCCCCC2)ccc1F ?
TDP43 rescue: 11µM*; aSyn rescue: 1%; Abeta rescue: inactive; FUS yeast rescue: inactive; Mito fusion act: -2%

What do the screens show for `O=C(Nc1cccc(Oc2ccccc2)c1)C1Cc2c(-c3ccco3)ccnc2O1` (stereo not given)?
TDP43 rescue: 18µM*; aSyn rescue: -4%; Abeta rescue: inactive; FUS yeast rescue: inactive

How did CC(=O)c1sc(=S)n(Cc2ccccc2)c1C do in these assays?
TDP43 rescue: 13µM*; aSyn rescue: 0%; Abeta rescue: inactive; FUS yeast rescue: inactive; Mito fusion act: 13%

What do the screens show for `CCN(CCn1cccn1)C(=O)C1CCC(=O)N(CCN2CCOCC2)C1` (stereo not given)?
TDP43 rescue: -1%; aSyn rescue: -10%; Abeta rescue: inactive; FUS yeast rescue: inactive; Mito fusion act: -1%
